# Data from PubChem BioAssay (NCI).
# The panel holds about 83,000 compounds, 20% with a hit somewhere; the sample as a whole holds those more often.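 Step 1: grow cells in 96-well plates. Step 2: add test compound at a single concentration. Step 3: incubate 48 h. Step 4: record percent growth.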 The source made the active and inactive calls. The calls were made as follows: active = growth percent below 10; inactive = the rest.
# Test system: IGROV1 ovarian
# Test: NCI-60 one-dose screen, 48 h (100 = growth as untreated, 0 = no growth, -100 = all killed)
# Details: 10 µM unless noted
row,Structure (SMILES),growth
1,Cc1ccc(S(=O)(=O)c2nc(S(=O)(=O)c3ccc(C)cc3)c(N3CCC(O)CC3)s2)cc1,75.6% (inactive)
2,Cc1sc2c(c1C)C(c1ccc(Cl)cc1)=N[C@@H](CC(=O)NCCCCCNC(=O)COc1ccc(C3CCC(=O)NC3=O)cc1)c1nnc(C)n1-2 (stereo partly specified),21.8% (inactive)
3,COc1ccc2c(c1)C(=N/N=C(\C)c1ccc(OC)c(S(N)(=O)=O)c1)C(=O)N2,107% (inactive)
4,COc1cc2oc(-c3cccc(C(=O)Nc4ccc(Cl)cc4)c3)cc(=O)c2c(OCCNC(=O)[C@H](CCC(=O)OC(C)(C)C)NC(=O)OC(C)(C)C)c1OC,89.9% (inactive)
5,COc1ccc(-c2nc3cc(C)ccc3n2CC(=O)N=Nc2c(O)[nH]c3ccc(Cl)cc23)cc1,18.3% (inactive)
6,C=CC[N+](C)(C)CCn1c2ccccc2c2nc3cc(C)c(C)cc3nc21,42.6% (inactive)
7,O=C(c1ccc(OCCN2CCOCC2)cc1)C1[C@H](c2ccc(Cl)cc2)[C@@H](c2ccccc2)NC12C(=O)Nc1ccc(Br)cc12 (stereo partly specified),22.6% (inactive)
8,N#Cc1c(-c2ccc(Br)cc2)nc2n[nH]c(-c3ccc(Br)cc3)c2c1-c1ccc(F)cc1,75.1% (inactive)
9,Cc1ccccc1[C@H]1C(C(=O)c2ccc(Cl)cc2)C2(N[C@@H]1c1ccccc1)C(=O)Nc1ccc(Cl)cc12 (stereo partly specified),2.05% (active)
10,COc1cc(C2CC(c3cc(OC)c(OC)c(OC)c3)=NN2C(C)=O)ccc1OCc1ccccc1 (stereo unspecified),42.9% (inactive)
11,Cc1cccc(NC(=O)[C@]23CCC(C)(C)CC2C2=CCC4[C@@]5(C)C[C@@H](O)[C@H](O)[C@@](C)(CO)C5CC[C@@]4(C)[C@]2(C)CC3)c1 (stereo partly specified),35.6% (inactive)
